Test results from PubChem BioAssay (NCATS).
Results filed as inconclusive are left out. Calls of active or inactive are those of the source. Unless noted, calls come from the whole dose curve; as a rule, active = well fitted curve in the direction sought with a large enough effect; inconclusive = small, poorly fitted or top-dose-only effect, or another doubt; inactive = no such curve, though single readings can be large; an effect the other way counts as inactive or inconclusive.

Key:
[1] = molecular target: ATP-dependent 6-phosphofructokinase (Trypanosoma brucei brucei) (UniProt O15648); assay: qHTS Assay to Find Inhibitors of T. brucei phosphofructokinase: hit validation (AID 492961);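 note: luminescence reports ADP formed as PFK phosphorylates fructose-6-phosphate with ATP; % is set by controls: 0 for no effect and ±100 for the full control effect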
Chain of ATP-dependent 6-phosphofructokinase (Trypanosoma brucei brucei) (O15648 whole entry, looked up): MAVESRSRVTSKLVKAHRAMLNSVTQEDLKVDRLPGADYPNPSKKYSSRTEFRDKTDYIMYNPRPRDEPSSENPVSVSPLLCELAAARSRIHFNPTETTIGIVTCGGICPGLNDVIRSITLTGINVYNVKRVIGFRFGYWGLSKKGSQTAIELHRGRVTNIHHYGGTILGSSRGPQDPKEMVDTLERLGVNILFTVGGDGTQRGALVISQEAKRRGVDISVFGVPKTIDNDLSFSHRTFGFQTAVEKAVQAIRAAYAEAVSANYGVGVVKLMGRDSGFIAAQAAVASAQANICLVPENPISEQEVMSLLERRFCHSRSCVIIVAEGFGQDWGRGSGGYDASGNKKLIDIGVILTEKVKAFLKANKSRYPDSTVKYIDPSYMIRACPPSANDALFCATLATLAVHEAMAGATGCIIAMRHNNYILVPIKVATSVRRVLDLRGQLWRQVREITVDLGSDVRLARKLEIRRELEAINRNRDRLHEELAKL
Method in brief: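 Measures ADP output of PFK (1.25 nM) at 0.1 mM ATP, 0.5 mM F6P, pH 8.0 TEA buffer with 5 mM MgCl2. No-enzyme wells define full inhibition; uninhibited enzyme wells define zero.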

[2] = molecular target: Ubiquitin carboxyl-terminal hydrolase 1 (Homo sapiens) (UniProt O94782); assay: Inhibitors of USP1/UAF1: Pilot qHTS (AID 504865);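 note: rhodamine fluorescence freed from ubiquitin-rhodamine substrate followed over time; top concentration of the series differs between compounds; % is set by controls: 0 for no effect and ±100 for the full control effect; nearly all actives have a fitted effect of over 35% in size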
Chain of Ubiquitin carboxyl-terminal hydrolase 1 (Homo sapiens) (O94782 whole entry, looked up): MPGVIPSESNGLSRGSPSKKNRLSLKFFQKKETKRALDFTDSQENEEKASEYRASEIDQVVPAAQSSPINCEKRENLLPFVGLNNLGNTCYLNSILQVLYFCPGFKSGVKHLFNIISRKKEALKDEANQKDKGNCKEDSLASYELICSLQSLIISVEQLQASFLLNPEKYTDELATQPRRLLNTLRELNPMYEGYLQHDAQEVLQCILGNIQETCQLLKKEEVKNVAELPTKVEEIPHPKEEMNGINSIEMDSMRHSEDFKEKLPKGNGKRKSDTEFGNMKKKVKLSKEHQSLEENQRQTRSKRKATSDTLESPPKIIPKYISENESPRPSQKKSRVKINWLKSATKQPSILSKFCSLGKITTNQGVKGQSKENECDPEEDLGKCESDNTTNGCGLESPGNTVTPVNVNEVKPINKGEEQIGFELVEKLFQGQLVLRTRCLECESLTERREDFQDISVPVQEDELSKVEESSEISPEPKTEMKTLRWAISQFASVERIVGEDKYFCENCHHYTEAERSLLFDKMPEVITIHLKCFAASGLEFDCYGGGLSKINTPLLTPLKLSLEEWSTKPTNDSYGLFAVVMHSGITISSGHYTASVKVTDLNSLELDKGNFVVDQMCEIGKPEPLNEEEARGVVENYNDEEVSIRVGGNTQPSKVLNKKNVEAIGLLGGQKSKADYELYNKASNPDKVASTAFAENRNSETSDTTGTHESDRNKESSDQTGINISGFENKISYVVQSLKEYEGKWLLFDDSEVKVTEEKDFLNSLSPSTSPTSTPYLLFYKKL
Method in brief: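 In 50mM HEPES pH 7.8 containing 0.5mM EDTA, 1mM TCEP, 0.1 mg/ml BSA and 0.01% Tween-20, 1nM USP1/UAF1 is exposed to compound for 15 min, then Ub-Rho (150nM final) is added and fluorescence is read over time.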

[3] = molecular target: Luciferin 4-monooxygenase (Photinus pyralis) (UniProt P08659); assay: Biochemical firefly luciferase enzyme assay for NPC (AID 624030);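 note: purified P. pyralis luciferase at 10 nM with luciferin and ATP substrate; 0% = DMSO and -100% = full luciferase inhibition by PTC124 control; nearly all actives have a fitted effect of over 70% in size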
Chain of Luciferin 4-monooxygenase (Photinus pyralis) (P08659 whole entry, looked up): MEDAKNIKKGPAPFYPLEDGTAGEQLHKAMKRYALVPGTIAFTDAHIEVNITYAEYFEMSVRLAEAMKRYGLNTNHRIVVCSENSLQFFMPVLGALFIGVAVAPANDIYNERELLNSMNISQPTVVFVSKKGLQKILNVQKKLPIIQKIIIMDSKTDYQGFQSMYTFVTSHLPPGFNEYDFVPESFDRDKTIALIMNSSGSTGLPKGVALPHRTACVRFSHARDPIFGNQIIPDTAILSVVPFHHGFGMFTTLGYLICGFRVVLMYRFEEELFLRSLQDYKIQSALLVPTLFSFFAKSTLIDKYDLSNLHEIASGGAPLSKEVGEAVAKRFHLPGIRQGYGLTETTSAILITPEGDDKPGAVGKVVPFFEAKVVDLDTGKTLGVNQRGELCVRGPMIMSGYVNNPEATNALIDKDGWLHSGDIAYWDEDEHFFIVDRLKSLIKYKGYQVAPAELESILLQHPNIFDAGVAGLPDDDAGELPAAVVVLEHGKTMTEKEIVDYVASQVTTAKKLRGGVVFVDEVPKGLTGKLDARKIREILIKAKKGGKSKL
Method in brief: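 Direct inhibition of firefly luciferase enzyme (10 nM final, 50 mM Tris Acetate) assessed by luminescence within 5 minutes. Percent activity scaled between DMSO and PTC124 positive control, with concentration-effect curves classified by fit quality and response.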

[4] = S16 Schwann cell viability assay (CellTiter-Glo assay) (AID 624031);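 note: native untransfected S16 rat Schwann cells; plate controls were DMSO-treated cells for no effect and cell-free wells for full effect; nearly all actives have a fitted effect of over 70% in size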
Method in brief: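 Counter-screen for cytotoxicity: parental S16 rat Schwann cells lacking the PMP22 reporters, treated 24 h with compound, viability from cellular ATP by CellTiter-Glo luminescence, normalized to DMSO (0%) and no-cell wells.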

[5] = S16 Schwann cell PMP22 intronic element firefly luciferase assay (AID 624032);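 note: plate controls were DMSO for no effect and PTC124 positive control mean for full effect; nearly all actives have a fitted effect of over 30% in size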
Method in brief: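 Luciferase reporter of PMP22 intronic-element expression in stably transfected S16 rat Schwann cells, read by ONE-Glo luminescence after 24 h compound exposure at 37 C. Activity scaled between DMSO (0%) and positive-control PTC124; concentration-effect curves quality-classified.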

[6] = S16 Schwann cell PMP22 intronic element beta-lactamase assay (AID 624044; calls by dose curve;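 note: 0% = DMSO and -100% = potassium clavulanate positive control; nearly all actives have a fitted effect of over 15% in size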); conditions: S16 rat Schwann cells, PMP22 element beta-lactamase FRET, 24 h; ratio activity, negative = inhibition: at 38.3 µM (top of the series)
Method in brief: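 Beta-lactamase reporter under a PMP22 intronic regulatory element in stable S16 rat Schwann cells; 24 h compound exposure. 460 nm blue signal normalized between DMSO (0%) and potassium clavulanate, with 535 nm FRET tracking viability; curves classed by r2 and response.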

[7] = qHTS profiling for inhibitors of Plasmodium falciparum proliferation (AID 504749);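 note: 0% = DMSO vehicle and full inhibition = artemisinin control; nearly all actives have a fitted effect of over 60% in size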; conditions: P. falciparum in erythrocytes, SYBR Green DNA, 72 h, at 28.7 µM (top of the series)
Method in brief: (§1)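 In a 72 h erythrocytic culture (37 C, humidified, 5% CO2) at 2.5% hematocrit and 0.3% starting parasitemia, compounds were tested; SYBR Green I in detergent lysis buffer stained parasite DNA overnight.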

3D7 = assay: as above; conditions: P. falciparum in erythrocytes, SYBR Green DNA, 72 h; series mostly up to 28.7 µM
Method in brief: as §1

7G8 = assay: as above; conditions: P. falciparum in erythrocytes, SYBR Green DNA, 72 h; series mostly up to 28.7 µM
Method in brief: as §1

AA1029 = assay: as above; conditions: P. falciparum in erythrocytes, SYBR Green DNA, 72 h; series mostly up to 28.7 µM
Method in brief: as §1

AS120 = assay: as above; conditions: P. falciparum in erythrocytes, SYBR Green DNA, 72 h; series mostly up to 28.7 µM
Method in brief: as §1

ATS189 = assay: as above; conditions: P. falciparum in erythrocytes, SYBR Green DNA, 72 h; series mostly up to 28.7 µM
Method in brief: as §1

ATS95 = assay: as above; conditions: P. falciparum in erythrocytes, SYBR Green DNA, 72 h; series mostly up to 28.7 µM
Method in brief: as §1

C2A = assay: as above; conditions: P. falciparum in erythrocytes, SYBR Green DNA, 72 h; series mostly up to 28.7 µM
Method in brief: as §1

CP185 = assay: as above; conditions: P. falciparum in erythrocytes, SYBR Green DNA, 72 h; series mostly up to 28.7 µM
Method in brief: as §1

CP191 = assay: as above; conditions: P. falciparum in erythrocytes, SYBR Green DNA, 72 h; series mostly up to 28.7 µM
Method in brief: as §1

CP192 = assay: as above; conditions: P. falciparum in erythrocytes, SYBR Green DNA, 72 h; series mostly up to 28.7 µM
Method in brief: as §1

CP194 = assay: as above; conditions: P. falciparum in erythrocytes, SYBR Green DNA, 72 h; series mostly up to 28.7 µM
Method in brief: as §1

CP201 = assay: as above; conditions: P. falciparum in erythrocytes, SYBR Green DNA, 72 h; series mostly up to 28.7 µM
Method in brief: as §1

CP203 = assay: as above; conditions: P. falciparum in erythrocytes, SYBR Green DNA, 72 h; series mostly up to 28.7 µM
Method in brief: as §1

CP211 = assay: as above; conditions: P. falciparum in erythrocytes, SYBR Green DNA, 72 h; series mostly up to 28.7 µM
Method in brief: as §1

CP215 = assay: as above; conditions: P. falciparum in erythrocytes, SYBR Green DNA, 72 h; series mostly up to 28.7 µM
Method in brief: as §1

CP217 = assay: as above; conditions: P. falciparum in erythrocytes, SYBR Green DNA, 72 h; series mostly up to 28.7 µM
Method in brief: as §1

CP237 = assay: as above; conditions: P. falciparum in erythrocytes, SYBR Green DNA, 72 h; series mostly up to 28.7 µM
Method in brief: as §1

CP238 = assay: as above; conditions: P. falciparum in erythrocytes, SYBR Green DNA, 72 h; series mostly up to 28.7 µM
Method in brief: as §1

CP247 = assay: as above; conditions: P. falciparum in erythrocytes, SYBR Green DNA, 72 h; series mostly up to 28.7 µM
Method in brief: as §1

CP250 = assay: as above; conditions: P. falciparum in erythrocytes, SYBR Green DNA, 72 h; series mostly up to 28.7 µM
Method in brief: as §1

CP252 = assay: as above; conditions: P. falciparum in erythrocytes, SYBR Green DNA, 72 h; series mostly up to 28.7 µM
Method in brief: as §1

CP256 = assay: as above; conditions: P. falciparum in erythrocytes, SYBR Green DNA, 72 h; series mostly up to 28.7 µM
Method in brief: as §1

CP260 = assay: as above; conditions: P. falciparum in erythrocytes, SYBR Green DNA, 72 h; series mostly up to 28.7 µM
Method in brief: as §1

CP262 = assay: as above; conditions: P. falciparum in erythrocytes, SYBR Green DNA, 72 h; series mostly up to 28.7 µM
Method in brief: as §1

CP265 = assay: as above; conditions: P. falciparum in erythrocytes, SYBR Green DNA, 72 h; series mostly up to 28.7 µM
Method in brief: as §1

CP266 = assay: as above; conditions: P. falciparum in erythrocytes, SYBR Green DNA, 72 h; series mostly up to 28.7 µM
Method in brief: as §1

CP268 = assay: as above; conditions: P. falciparum in erythrocytes, SYBR Green DNA, 72 h; series mostly up to 28.7 µM
Method in brief: as §1

CP269 = assay: as above; conditions: P. falciparum in erythrocytes, SYBR Green DNA, 72 h; series mostly up to 28.7 µM
Method in brief: as §1

CP286 = assay: as above; conditions: P. falciparum in erythrocytes, SYBR Green DNA, 72 h; series mostly up to 28.7 µM
Method in brief: as §1

CP291 = assay: as above; conditions: P. falciparum in erythrocytes, SYBR Green DNA, 72 h; series mostly up to 28.7 µM
Method in brief: as §1

CP297 = assay: as above; conditions: P. falciparum in erythrocytes, SYBR Green DNA, 72 h; series mostly up to 28.7 µM
Method in brief: as §1

CP305 = assay: as above; conditions: P. falciparum in erythrocytes, SYBR Green DNA, 72 h; series mostly up to 28.7 µM
Method in brief: as §1

CP315 = assay: as above; conditions: P. falciparum in erythrocytes, SYBR Green DNA, 72 h; series mostly up to 28.7 µM
Method in brief: as §1

CP325 = assay: as above; conditions: P. falciparum in erythrocytes, SYBR Green DNA, 72 h; series mostly up to 28.7 µM
Method in brief: as §1

CP329 = assay: as above; conditions: P. falciparum in erythrocytes, SYBR Green DNA, 72 h; series mostly up to 28.7 µM
Method in brief: as §1

CP335 = assay: as above; conditions: P. falciparum in erythrocytes, SYBR Green DNA, 72 h; series mostly up to 28.7 µM
Method in brief: as §1

DFO2036 = assay: as above; conditions: P. falciparum in erythrocytes, SYBR Green DNA, 72 h; series mostly up to 28.7 µM
Method in brief: as §1

DIV14 = assay: as above; conditions: P. falciparum in erythrocytes, SYBR Green DNA, 72 h; series mostly up to 28.7 µM
Method in brief: as §1

DIV17 = assay: as above; conditions: P. falciparum in erythrocytes, SYBR Green DNA, 72 h; series mostly up to 28.7 µM
Method in brief: as §1

DIV30 = assay: as above; conditions: P. falciparum in erythrocytes, SYBR Green DNA, 72 h; series mostly up to 28.7 µM
Method in brief: as §1

Dd2 = assay: as above; conditions: P. falciparum in erythrocytes, SYBR Green DNA, 72 h; series mostly up to 28.7 µM
Method in brief: as §1

ECU = assay: as above; conditions: P. falciparum in erythrocytes, SYBR Green DNA, 72 h; series mostly up to 28.7 µM
Method in brief: as §1

FAB9 = assay: as above; conditions: P. falciparum in erythrocytes, SYBR Green DNA, 72 h; series mostly up to 28.7 µM
Method in brief: as §1

GB4 = assay: as above; conditions: P. falciparum in erythrocytes, SYBR Green DNA, 72 h; series mostly up to 28.7 µM
Method in brief: as §1

HB3 = assay: as above; conditions: P. falciparum in erythrocytes, SYBR Green DNA, 72 h; series mostly up to 28.7 µM
Method in brief: as §1

ICS = assay: as above; conditions: P. falciparum in erythrocytes, SYBR Green DNA, 72 h; series mostly up to 28.7 µM
Method in brief: as §1

JCK = assay: as above; conditions: P. falciparum in erythrocytes, SYBR Green DNA, 72 h; series mostly up to 28.7 µM
Method in brief: as §1

N140 = assay: as above; conditions: P. falciparum in erythrocytes, SYBR Green DNA, 72 h; series mostly up to 28.7 µM
Method in brief: as §1

P93_24 = assay: as above; conditions: P. falciparum in erythrocytes, SYBR Green DNA, 72 h; series mostly up to 28.7 µM
Method in brief: as §1

P94_40 = assay: as above; conditions: P. falciparum in erythrocytes, SYBR Green DNA, 72 h; series mostly up to 28.7 µM
Method in brief: as §1

PAD = assay: as above; conditions: P. falciparum in erythrocytes, SYBR Green DNA, 72 h; series mostly up to 28.7 µM
Method in brief: as §1

PC15 = assay: as above; conditions: P. falciparum in erythrocytes, SYBR Green DNA, 72 h; series mostly up to 28.7 µM
Method in brief: as §1

PC26 = assay: as above; conditions: P. falciparum in erythrocytes, SYBR Green DNA, 72 h; series mostly up to 28.7 µM
Method in brief: as §1

PC49 = assay: as above; conditions: P. falciparum in erythrocytes, SYBR Green DNA, 72 h; series mostly up to 28.7 µM
Method in brief: as §1

SC27B = assay: as above; conditions: P. falciparum in erythrocytes, SYBR Green DNA, 72 h; series mostly up to 28.7 µM
Method in brief: as §1

TAB109 = assay: as above; conditions: P. falciparum in erythrocytes, SYBR Green DNA, 72 h; series mostly up to 28.7 µM
Method in brief: as §1

TAB113 = assay: as above; conditions: P. falciparum in erythrocytes, SYBR Green DNA, 72 h; series mostly up to 28.7 µM
Method in brief: as §1

TAB165 = assay: as above; conditions: P. falciparum in erythrocytes, SYBR Green DNA, 72 h; series mostly up to 28.7 µM
Method in brief: as §1

W2 = assay: as above; conditions: P. falciparum in erythrocytes, SYBR Green DNA, 72 h; series mostly up to 28.7 µM
Method in brief: as §1

Cc1cnc(C(=O)O)cn1
inactive: Potency [1] | Potency [2] | Potency [3] | Potency [4] | Potency [5] | Potency [6] | activity, negative = inhibition ([7]; parasite line A) 9.61% | activity, negative = inhibition ([7]; parasite line B) 7.1% | Potency (3D7) | Potency (7G8) | Potency (AA1029) | Potency (AS120) | Potency (ATS189) | Potency (ATS95) | Potency (C2A) | Potency (CP185) | Potency (CP191) | Potency (CP192) | Potency (CP194) | Potency (CP201) | Potency (CP203) | Potency (CP211) | Potency (CP215) | Potency (CP217) | Potency (CP237) | Potency (CP238) | Potency (CP247) | Potency (CP250) | Potency (CP252) | Potency (CP256) | Potency (CP260) | Potency (CP262) | Potency (CP265) | Potency (CP266) | Potency (CP268) | Potency (CP269) | Potency (CP286) | Potency (CP291) | Potency (CP297) | Potency (CP305) | Potency (CP315) | Potency (CP325) | Potency (CP329) | Potency (CP335) | Potency (DFO2036) | Potency (DIV14) | Potency (DIV17) | Potency (DIV30) | Potency (Dd2) | Potency (ECU) | Potency (FAB9) | Potency (GB4) | Potency (HB3) | Potency (ICS) | Potency (JCK) | Potency (N140) | Potency (P93_24) | Potency (P94_40) | Potency (PAD) | Potency (PC15) | Potency (PC26) | Potency (PC49) | Potency (SC27B) | Potency (TAB109) | Potency (TAB113) | Potency (TAB165) | Potency (W2)
